An excerpt weighted towards active compounds, which were near 12% of everything screened.
G9a block: inhibitors of human histone lysine methyltransferase G9a; Q96KQ7; Potency, µM (doses to about 102 µM), for the others: top-dose activity, negative = inhibition, usual class: inhibitors; G9a H3K9 monomethylation, AlphaScreen, 2 h; hit rate 8.8% among 350,000; note: potency is the fitted concentration of half-maximal effect; % is set by controls: 0 for no effect and ±100 for the full control effect; nearly all actives have a fitted effect of over 75% in size
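Chemiluminescent proximity detection of H3K9 monomethylation, read after 10 min bead incubation in the dark. Reaction: 20 nM G9a, 500 nM biotin-H3K9 peptide, 20 uM SAM cofactor, 2 h, room temperature, following 15 min enzyme-compound preincubation.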
PLK1 PBD block: inhibitors of human PLK1 polo-box domain binding; AID 720504; Potency, µM, for inactives: max response, negative = inhibition, usual class: inhibitors; Plk1 PBD binding of FITC phosphopeptide, fluorescence polarization; hit rate 2.8% among 360,000; P53350; note: potency is the fitted concentration of half-maximal effect; series mostly up to about 57 µM; % is set by controls: 0 for no effect and ±100 for the full control effect; nearly all actives have a fitted effect of over 65% in size
HP1b binding inh: inhibitors of HP1-beta chromodomain binding to methylated histone tails. AlphaScreen HP1-beta / biotin-H3K9me3 peptide binding. Potency, µM (doses to about 114 µM), inactives show top-dose activity change, negative = inhibition, usual class: inhibitors. hit rate 0.56% among 390,000. P83916; note: potency is the fitted concentration of half-maximal effect; nearly all actives have a fitted effect of over 70% in size
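AlphaScreen: HP1-beta (50 nM) preformed 30 min with biotin-H3(1-18)K9me3 peptide (50 nM) in PBS pH 7.4, 0.01% Tween-20. Compound added for 30 min at RT, then streptavidin donor/nickel chelate acceptor beads (10 ug/mL) for 30 min.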
BAZ2B block: inhibitors of human BAZ2B bromodomain. Potency, µM (highest dose often 114 µM), without a hit: at the highest dose activity change, negative = inhibition, hits mostly inhibitors. AID 504333. AlphaScreen BAZ2B-H3K14Ac peptide displacement. Q9UIF8. hit rate 4.4% among 360,000; note: potency is the fitted concentration of half-maximal effect; % is set by controls: 0 for no effect and ±100 for the full control effect; nearly all actives have a fitted effect of over 60% in size
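AlphaScreen displacement of biotin-H3(5-23)K14Ac peptide (50 nM final) from BAZ2B (50 nM final) in PBS pH 7.4, 0.01% Tween-20; complex preformed 30 min RT, then compounds (top 110 uM) 30 min RT, beads 20 min dark.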
PI5P4K alpha inh: PI5P4K alpha (human) kinase inhibition | P48426 | PI5P4Kalpha enzyme, ADP-Glo luminescence, 60 min; stronger effect = lower value | max response, % | hit rate 1.2% among 330,000; active = max response of -50% or lower; inconclusive = between -30% and -50%; inactive = -30% or higher; note: value at the top dose of about 77 µM; % is set by controls: 0 for no effect and ±100 for the full control effect
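ADP-Glo luminescence end-point read after a 60 min room-temperature kinase reaction of PI5P4Kalpha plus substrate, initiated with ATP at 5 microM final. Buffer: 0.038 M HEPES pH 7.4, EGTA, 0.1% CHAPS, 5% DMSO.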
JMJD2A Tudor inh: blocks the human JMJD2A Tudor domain; O75164; AlphaScreen JMJD2A-Tudor / H3K4me3 peptide binding; Potency, µM (titrated, usually from 114 µM), inactives show top-dose activity change, negative = inhibition, most hits filed as inhibitors; hit rate 4.4% among 390,000; AID 504339; note: potency is the fitted concentration of half-maximal effect; % is set by controls: 0 for no effect and ±100 for the full control effect; nearly all actives have a fitted effect of over 50% in size
Starred values were filed as active, the others as inactive; [ ] = dose if it differs, or a comment. Unless noted, calls come from the whole dose curve; as a rule, active = well fitted curve in the direction sought with a large enough effect; inconclusive = small, poorly fitted or top-dose-only effect, or another doubt; inactive = no such curve, though single readings can be large; an effect the other way counts as inactive or inconclusive.

How did COc1ccc([C@H]2[C@H](C(=O)OC(C)(C)C)N3N=Cc4ccccc4C3C23C(=O)c2ccccc2C3=O)cc1OC (some centres not stated) do in these assays?
G9a block: inconclusive; PLK1 PBD block: inconclusive; HP1b binding inh: -22%; BAZ2B block: 18µM*; PI5P4K alpha inh: -7; JMJD2A Tudor inh: inconclusive

What do the screens show for `COc1ccc(OC)c(NC(=O)c2c(NCc3ccc(OC)c(OC)c3)sc3c2CCC3)c1`?
G9a block: inconclusive; HP1b binding inh: -6%; BAZ2B block: -22%; JMJD2A Tudor inh: inconclusive

Results for C=CCn1c(C)cc(C(=O)CSc2nc3ccccc3c(=O)[nH]2)c1C ?
G9a block: 50µM*; PLK1 PBD block: 12µM*; HP1b binding inh: -24%; BAZ2B block: inconclusive; PI5P4K alpha inh: -28; JMJD2A Tudor inh: -9%[11.4 µM]

How did CS(=O)(=O)N(CC(=O)NCc1ccc2c(c1)OCO2)Cc1ccccc1 do in these assays?
G9a block: -26%[12.7 µM]; PLK1 PBD block: 8.4µM*; HP1b binding inh: inconclusive; BAZ2B block: -13%; PI5P4K alpha inh: inconclusive; JMJD2A Tudor inh: 18µM*

Results for COc1ccc(CN2CCC(N3CC(C)OC(C)C3)CC2)c(OC)c1OC (configuration not stated) ?
PLK1 PBD block: -2%; HP1b binding inh: inconclusive; BAZ2B block: inconclusive; PI5P4K alpha inh: -6; JMJD2A Tudor inh: 20µM*

How did N#CCN=C(c1ccccc1)c1ccccc1 do in these assays?
G9a block: 14%[0.501 µM]; PLK1 PBD block: -5%; HP1b binding inh: 53%; BAZ2B block: 14%; PI5P4K alpha inh: -1; JMJD2A Tudor inh: 3%

Results for CCCC[C@]12Cc3cc(C#N)ccc3C(O1)c1c(cc(-c3ccccc3)oc1=O)O2 ?
BAZ2B block: 6%[22.9 µM]

How did O=S(=O)(Nc1c(O)ccc2ccccc12)c1cccc2ccccc12 do in these assays?
PLK1 PBD block: 27µM*; HP1b binding inh: 79µM*; PI5P4K alpha inh: -12; JMJD2A Tudor inh: 79µM*

Results for CN(C)c1ncnc2c1ncn2[C@H]1CN(Cc2ccc3c(c2)OCO3)C[C@@H](CO)O1 ?
PLK1 PBD block: 2%; PI5P4K alpha inh: 8

How did CCCOc1ccc(/C=N/NC(=O)CN2CCCCC2)cc1 do in these assays?
G9a block: -4%; PLK1 PBD block: -6%; HP1b binding inh: 3%; BAZ2B block: -19%; PI5P4K alpha inh: 1; JMJD2A Tudor inh: -13%

How did O=C(Cc1ccc([N+](=O)[O-])cc1)c1c(O)cc(O)cc1O do in these assays?
G9a block: 50µM*; PLK1 PBD block: -13%; HP1b binding inh: 10%; BAZ2B block: -28%; PI5P4K alpha inh: -15; JMJD2A Tudor inh: -35%

Results for COc1cc(NS(=O)(=O)c2cc3[nH]c(=O)c(=O)[nH]c3cc2C)cc(OC)c1OC ?
PLK1 PBD block: -14%; HP1b binding inh: 67%; BAZ2B block: inconclusive; PI5P4K alpha inh: -17; JMJD2A Tudor inh: -27%

What do the screens show for `O=C(CCCn1nnc2ccccc2c1=O)N[C@H](C(=O)O)c1ccccc1`?
G9a block: 3%; PLK1 PBD block: -5%; HP1b binding inh: 71%; BAZ2B block: -3%; PI5P4K alpha inh: 0; JMJD2A Tudor inh: -6%

Results for CCN(CC)c1ccc(/C=C2\SC(=O)N(C(C)C)C2=O)o1 ?
G9a block: 7.1µM*; PLK1 PBD block: 63%; HP1b binding inh: -11%; BAZ2B block: inconclusive; PI5P4K alpha inh: 1; JMJD2A Tudor inh: -35%

How did CN(C)/C=C1/C(=O)N(c2ccc([N+](=O)[O-])cc2)N=C1c1ccccc1 do in these assays?
G9a block: inconclusive; BAZ2B block: -34%

What do the screens show for `Cc1ccc(/C=N/n2c(COc3ccccc3)n[nH]c2=S)cc1`?
G9a block: 8.9µM*; PLK1 PBD block: 21µM*; HP1b binding inh: 7%; BAZ2B block: -12%; PI5P4K alpha inh: -1; JMJD2A Tudor inh: inconclusive

What do the screens show for `O=C1N/C(=N/O)S/C1=C/c1cccc([N+](=O)[O-])c1`?
G9a block: -37%; PLK1 PBD block: -17%; HP1b binding inh: 6%; PI5P4K alpha inh: -23; JMJD2A Tudor inh: -18%

Results for CC(C)(C)c1cc(C(=O)NNS(=O)(=O)c2ccccc2)n[nH]1 ?
G9a block: -32%[59 µM]; PLK1 PBD block: 3%; HP1b binding inh: 45%; BAZ2B block: -10%; PI5P4K alpha inh: -7; JMJD2A Tudor inh: 5%

How did Cn1c(CNc2ccccc2O)nc2ccccc21 do in these assays?
G9a block: 3.5µM*; PLK1 PBD block: -11%; HP1b binding inh: 2%; BAZ2B block: inconclusive; PI5P4K alpha inh: -1; JMJD2A Tudor inh: inconclusive

How did Cc1ccc(COc2ccc(CNCCCN3CCCCCC3=O)cc2)cc1 do in these assays?
G9a block: 14µM*; PLK1 PBD block: -1%; HP1b binding inh: 32µM*; BAZ2B block: 35µM*; PI5P4K alpha inh: 3; JMJD2A Tudor inh: 1.3µM*

How did C#C[C@@]1(O)CC[C@@H]2[C@@H]3CCC4=CC(=O)CC[C@@H]4[C@H]3CC[C@]21C do in these assays?
G9a block: 15%[21.5 µM]

Results for C=CCSC1=N/C(=C\C=C\c2ccco2)C(=O)S1 ?
G9a block: 7.1µM*; PLK1 PBD block: inconclusive; HP1b binding inh: 40µM*; BAZ2B block: 10µM*; PI5P4K alpha inh: -63*; JMJD2A Tudor inh: 45µM*

How did CC(NC(=O)COc1ccc(/C=N/NS(=O)(=O)c2ccccc2)cc1)c1ccccc1 (configuration not stated) do in these assays?
G9a block: 50µM*; PLK1 PBD block: -9%; HP1b binding inh: 24%; BAZ2B block: 8%; PI5P4K alpha inh: -5; JMJD2A Tudor inh: -3%

Results for S=C(NCCCc1cnc[nH]1)NCCCN(CCc1ccc(Cl)cc1)c1ccc(Br)cn1 ?
HP1b binding inh: inconclusive; JMJD2A Tudor inh: 45µM*

Results for O=C(NCCN1CCCCC1)Nc1ccc([N+](=O)[O-])cc1 ?
G9a block: 79µM*; PLK1 PBD block: -13%; HP1b binding inh: 7%; BAZ2B block: -9%; PI5P4K alpha inh: 0; JMJD2A Tudor inh: -12%

Results for CC1(C)Cc2c(sc3nc(=S)[nH]c(N)c23)CO1 ?
BAZ2B block: -12%
